Shown is part of a subset that was picked to be rich in hits.
Methyltransferases: Primary Screen for Target Class Profiling of Small Molecule Inhibitors of Methyltransferases | purified enzyme, MTase-Glo SAH luminescence; active compounds read low | calls only at 40 µM | 3.9% of 25,000 active | AID 1745853, 2022; call rule not given here
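Each enzyme was assayed with SAM and its substrate. SAH formation detected by MTase-Glo luminescence; single-point 40 uM screen[…].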
MTase-Glo ctr: counter-screen for methyltransferase inhibitors: coupling enzymes without methyltransferase; shares compounds with Methyltransferases; MTase-Glo coupled enzymes, SAH conversion luminescence, no MTase; Potency, µM (titrated, usually from 57.3 µM), without a hit: at the highest dose activity change, negative = inhibition, usual class: inhibitors; 6% of 180 active; AID 1745851; active means well fitted inhibition curve with a large enough effect; further: potency means the concentration at half of the fitted maximal effect
Starred values were filed as active, the others as inactive; i = inactive; + = active, no number; [ ] = dose if it differs, or a comment. On the % scale 0 is the no-effect control and ±100 the full control effect.

SMILES	Methyltransferases	others
CN1CCC2(C1)CN(Cc1ccccc1)c1ccc(C(=O)N3CCOCC3)cc12 (stereo not drawn)	i
COC(=O)c1ncn2c1C(=O)N(CCc1cccs1)C(C)(C(=O)NC1CCCCC1)C2 (stereo not drawn)	i
COc1ccccc1CNC(=O)C1(C)Cn2c(cc3ccccc32)C(=O)N1Cc1ccc2c(c1)OCO2 (stereo not drawn)	i
O=C(c1nc2c(o1)CCN(Cc1cccc(F)c1)CC2)N1CCOCC1	i
COc1cc(C(=O)NC(=S)Nc2cccc(NC(=O)c3ccccc3)c2)cc(OC)c1OC	i
COc1ccc(-c2cc(C(=O)NCC3CC3)c3c(C4CCNC4)noc3n2)cc1 (stereo not drawn)	i
CCN1CCN(C(=O)C2CCCN(Cc3ccncc3)CCC(=O)NCC2)CC1 (stereo not drawn)	i
Cc1cccc(NC(=O)CSc2nnc3[nH]c(=O)c(C(C)(C)C)nn23)c1	i
CC(C)Cn1c(=O)c2ccc(C(=O)NC(C)C)cc2n2c(SCc3ccccc3Cl)nnc12	i
CC(C)Cn1c(=O)c2ccc(C(=O)NC(C)C)cc2n2c(SCC(=O)c3ccc(F)cc3)nnc12	i
COc1ccc2c(c1)C(CN1CCN(c3ccc4oc(C(=O)O)cc4c3Cl)CC1)=CC(C)(C)CO2	+	MTase-Glo ctr=-6.2%
CCCn1c(=O)c2ccccc2n2c(=O)n(CC(=O)c3ccc(OCC)cc3)nc12	i
Cn1c(C(=O)NCCN2CCCCC2)cc2c1CCN(Cc1cccc(F)c1)C2	+	MTase-Glo ctr=3.8%
CN1C[C@@H]2CC[C@H](CC1=O)N2C(=O)c1cnn2cc(CCO)cnc12	i
CC1CCN(CCCNC(=O)C2CCc3sc(C(=O)N4CCCC4)cc3C2)CC1 (stereo not drawn)	+	MTase-Glo ctr=-2.2%
Cc1ccc(CNC(=O)Cn2nc3n(CCC(C)C)c(=O)c4ccc(C(=O)NC(C)C)cc4n3c2=O)cc1	i
CCCN1C(=O)c2c(C(=O)NCc3cccc(C)c3)ncn2CC1(C)C(=O)NCCC(C)C (stereo not drawn)	i
C#CCNCc1cc2cc(OCc3ccccc3)ccc2[nH]1	i
O=C1N(Cc2ccc(F)c(F)c2)CCCC12CCN(c1nc3ccccc3o1)C2 (stereo not drawn)	i
COc1cc(OC)c(NC(=O)N2CCn3c(C)ccc3C2C(C)C)cc1Cl (stereo not drawn)	i
CNC(=O)[C@@H]1CN(C(=O)c2cc3cc(OC)ccc3[nH]2)C[C@H]1COC	i
Cc1ccc(C(=O)Cn2nc3n(CC(C)C)c(=O)c4ccccc4n3c2=O)c(C)c1	i
O=C(Nc1ccc(F)cc1)N1CCn2cccc2C1Cc1ccccc1 (stereo not drawn)	i
CN1C(=O)C(c2ccccc2)CC12CCN(c1ccnc(N)n1)CC2 (stereo not drawn)	+	MTase-Glo ctr=4.7%
Cc1ccc(CN2CCC3(CC2)CC(c2ccccc2)C(=O)N3C)cc1F (stereo not drawn)	i
SMILES	Methyltransferases	others
CCCn1c(C)cnc1CC1CCCN(S(=O)(=O)c2cc(OC)ccc2OC)C1 (stereo not drawn)	i
COc1ccc2c(c1)C(COCc1ccc(C(=O)O)cc1)=CC(C)(C)CO2	i
O=C(CC1CCCC1)N1CCC(Nc2cccnc2)C1 (stereo not drawn)	+	MTase-Glo ctr=-6.4%
CCOc1ccccc1CN1C(=O)c2cc(-c3cccs3)nn2CC1(C)C(=O)NC1CCCCC1 (stereo not drawn)	i
O=C(CCc1nnc2n(Cc3ccccc3)c(=O)c3ccccc3n12)NCc1ccc(F)cc1	i
CCOC(=O)c1cc2n(n1)CC(C)(C(=O)NC1CCCCC1)N(c1cccc(CC)c1)C2=O (stereo not drawn)	i
COc1cc(NC(=O)c2ccccn2)ccc1Cl	i
Cc1cccc(CN2CCCC(C(=O)Nc3cccc(-n4cccn4)c3)C2)n1 (stereo not drawn)	i
CCCn1c(C)cnc1CC1CCN(C(=O)NCc2ccc(OC)cc2)C1 (stereo not drawn)	+	MTase-Glo ctr=-3.7%
COc1ccccc1CNC(=O)C1c2c(n(C)c3ccccc23)SCC(=O)N1c1ccc(C(C)C)cc1 (stereo not drawn)	i
O=C(CC1CCOCC1)N1CCN(c2ncccn2)CC1	i
CSc1ccc(CN2C(=O)c3cc4ccccc4n3CC2(C)C(=O)NCCCOC(C)C)cc1 (stereo not drawn)	i
COc1cccc(Cn2nc3n(Cc4ccccc4)c(=O)c4ccc(C(=O)NCC(C)C)cc4n3c2=O)c1	i
CCNc1ncc(CN2CCN(c3ccncc3)CC2)cn1	+	MTase-Glo ctr=-1.5%
CC(=O)Nc1ccc(NC(=O)c2cccc(CN3CCCC(C#N)C3)c2)cc1 (stereo not drawn)	i
COc1ccc(OC)c2c1cc1n2CC(C)(C(=O)NC2CCCC2)N(Cc2ccccn2)C1=O (stereo not drawn)	i
CC(C)CCNC(=O)C1(C)Cn2c(cc3ccccc32)C(=O)N1Cc1ccc(N(C)C)cc1 (stereo not drawn)	i
CCCn1c(=O)c2ccc(C(=O)NCC(C)C)cc2n2c(=O)n(CC(=O)Nc3cccc(C)c3)nc12	i
CCn1cc(CN2CCN(C(=O)c3cccs3)CC2)ccc1=O	+	MTase-Glo ctr=-2.8%
Cc1ccc(N2C(=O)c3cc4occc4n3CC2(C)C(=O)NC2CCCCCCC2)cc1 (stereo not drawn)	i
Cc1ccc(-n2ccnc2-c2cc3n(n2)CCNC3)cc1N1CCCC1=O	i
Cc1ccc(CN2C(=O)c3cc4ccccc4n3CC2(C)C(=O)NCCCOC(C)C)cc1 (stereo not drawn)	i
CN1C(=O)c2cc(C(=O)NCCc3ccco3)nn2CC1(C)C(=O)NCc1ccccc1 (stereo not drawn)	i
COc1cccc(CNC(=O)c2c(C)noc2-c2ccccc2OC)c1	i
COc1ccc2c(c1)C(CN1CCN(CC(=O)OC(C)(C)C)CC1)=CC(C)(C)O2	i
SMILES	Methyltransferases	others
c1ccc2c(c1)OCC(CCn1ccnc1-c1cc3n(n1)CCNC3)O2 (stereo not drawn)	i
CC(C)OCCCNC(=O)c1cc2n(n1)CC(C)(C(=O)NCc1ccc(F)cc1)N(C)C2=O (stereo not drawn)	i
Cc1ccccc1NC(=O)Cn1nc2n(C)c(=O)c3ccc(C(=O)NC4CCCC4)cc3n2c1=O	i
COc1ccc2[nH]c(CNc3cc(C4CC(N)C4)nc(C)n3)cc2c1 (stereo not drawn)	+	MTase-Glo ctr=-1.0%
COc1ccc(CNC(=O)O[C@H]2COCCN(c3nc4ccccc4o3)C2)cc1	i
COc1ccc(C)cc1NC(=O)CCC[C@@H]1[C@H]2CCCN3CCC[C@@H](CN1C)[C@@H]23	i
Cc1ccc(NC(=O)N2CCn3cccc3C2C(C)C)cc1C (stereo not drawn)	i
CCN(CC)Cc1cnc2c(C(=O)N3CCCN4CCC[C@H]4C3)cnn2c1	+	MTase-Glo ctr=1.7%
O=C(CCC[C@@H]1[C@H]2CCCN3CCC[C@@H](CN1Cc1ccccc1)[C@@H]23)Nc1cccnc1	+	MTase-Glo ctr=-4.1%
CC(C)CCn1c(=O)c2ccc(C(=O)NCC(C)C)cc2n2c(=O)n(Cc3cccc(F)c3)nc12	i

High-throughput results: PubChem BioAssay, National Center for Advancing Translational Sciences (NCATS)
